Drawing on ChEMBL document CHEMBL4513216, “Probing the Open Global Health Chemical Diversity Library for Multistage-Active Starting Points for Next-Generation Antimalarials” (ACS Infect Dis, 2020), this text covers INHIBITION for 107 compounds.

In all, about 68,000 compounds went through this assay and about 2,700 (4%) showed an effect of 50% or more. The sample as a whole holds a higher share of strong results than the screen did.

The experiment concerns Plasmodium berghei. Put plainly: Screen against P. berghei liver stage (PbLuc), transformed with Luciferase, at 2uM. Particulars: tested at 2 uM. In kind it is functional, HepG2.
`Cn1cccc1C(=O)N1CCC2(CC1)CN(S(C)(=O)=O)c1ccccc12`: the INHIBITION stood at 38.64%.
Consider `Cc1cc(N2CCCC2c2nc(C)cc(CCC(=O)O)n2)ncn1` (configuration not stated), for which the INHIBITION is 27.81%.
For `CCS(=O)(=O)N1CCC(Nc2ccc(C#N)cc2F)CC1`, the INHIBITION is reported as 1.36%.
For `CC(C)Oc1ncccc1CNC(=O)c1ccco1`, the INHIBITION was found to be 26.11%.
As for `CC(C)c1cc(C(=O)N2CCC3(CCc4ccccc4C(=O)N3)C2)on1` (configuration not stated), the INHIBITION is recorded as 9.9%.
Consider `CC(C)Oc1ncnc2c1CCN(Cc1ccc(F)cc1)CC2`, for which the INHIBITION is 1.08%.
As to `Cc1cc2nc(-c3cn(C4CCNCC4)nn3)[nH]c2cc1C`, the INHIBITION is given as 28.14%.
In the case of `CC(C)CNC(=O)CNC(=O)c1nc(Cc2c(Cl)cccc2Cl)no1` it was -2.09%; in that of `CSCC(=O)N1CCC(Oc2cccc(C)c2)CC1`, 10.91%.
As for `Cc1cccc(OCCCNC(=O)NC(C)c2nncn2C)c1` (configuration not stated), the INHIBITION is recorded as -7.01%.
On to `CC(=O)N1CC2(CCN(C(=O)c3cccc4[nH]ccc34)CC2)C1`, for which the INHIBITION is on record as 3%.
In the case of `COC[C@]1(O)CCN(c2cc(N3CCOCC3)ncn2)CC1(C)C` it was -18.81%; in that of `CCc1cc(=O)n(CC(=O)N2CCCC2)c(-c2ccc(F)cc2)n1`, 22.13%; in that of `Cc1nc2c(c(Nc3ccccn3)n1)CN(S(C)(=O)=O)CC2`, -48.89%.
`CCc1nccn1CCC(=O)N1CCN(c2ccccc2C)CC1C` (configuration not stated): the INHIBITION is given as -12.03%.
Take `O=C(NCCc1ccncc1)c1ccc(N2CCOCC2)cc1`: the INHIBITION is on record as 68.9%.
Under `O=C(c1cc(C2CCCN(Cc3ccccn3)C2)no1)N1CCCC1` (configuration not stated) stands 39.48%.
In the case of `CN(CC(C)(CO)CO)C(=O)Nc1cc(F)cc(Cl)c1`, the INHIBITION is -4.57%.
`CCN1CC(COc2ccccc2)Oc2ncccc2S1(=O)=O` (configuration not stated): the INHIBITION came out at 55.73%.
For `Cc1ccc2nc(CN(C)Cc3n[nH]c4c3CCCCC4)[nH]c2c1C`, the INHIBITION is given as -17.01%.
Consider `COc1ccc(CC(=O)N2CCCC2c2nc(C)c(C)c(O)n2)cc1` (configuration not stated), for which the INHIBITION is given as 29.48%.
For `CSC1(CNc2ccc(Br)cn2)CCOCC1`, the INHIBITION is recorded as 30.06%.
Under `Cc1cc(C(N)=O)nc(C2(C)CCCN2Cc2cnn(C)c2)n1` (configuration not stated) stands 74.08%; under `COCCN(C)C[C@@H]1CN(C(=O)c2sc3ccccc3c2C)C[C@@H]1CO`, 25.45%.
With `CC(=O)NCCNC(=O)c1cnc(-c2ccccc2)nc1`, the INHIBITION was determined as 19.47%.
For the compound `COCc1cc(N2CCOC(c3ccc(Cl)c(Cl)c3)C2)ncn1` (configuration not stated), the INHIBITION worked out at -16.62%.
For the compound `CC(C)c1ccc(CCC(=O)N(C)C2CCN(C)C2=O)cc1` (configuration not stated), the INHIBITION stood at 71.91%.
Regarding `O=C(CCOc1ccccc1)N1CCCC(n2cncn2)C1` (configuration not stated), the INHIBITION is 33.5%.
Regarding `Cc1cc(CN2C[C@@H]3CN(C(=O)c4ccsc4)CCO[C@@H]3C2)no1`, the INHIBITION is recorded as -89.19%.
As for `Cc1n[nH]c(C2CN(CC(=O)NCc3cccs3)CCO2)n1` (configuration not stated), the INHIBITION is recorded as 34.42%.
For the compound `COc1ccnc(N2CCN(C(=O)c3csnn3)CC2)n1`, the INHIBITION was 36.66%.
For `CCNc1ncc(C(=O)NCCc2csc(CSC)n2)cn1`, the INHIBITION came out at -45.11%.
Under `COCC1CN(Cc2ccc(C)o2)Cc2cnn(CC3CCOCC3)c21` (configuration not stated) stands -24.39%; under `Cc1n[nH]c(C)c1C1COCCN1C(=O)Cc1cccc(F)c1` (configuration not stated), 13.24%; under `Cc1ncc(CNC(=O)N(C)C2CCN(c3ccccc3)C2=O)s1` (configuration not stated), -16.12%.
With `COc1ncc(C(=O)NCc2ccccc2)cn1`, the INHIBITION amounted to 60.36%.
In the case of `OC1(c2ccccc2F)CCN(Cc2ccccc2N2CCCC2)CC1`, the INHIBITION was 14.73%.
With `CCNC(=O)CNS(=O)(=O)c1cc(Br)ccc1F`, the INHIBITION is 42.32%.
For the compound `Cn1ccnc1CN1CCCC(CCCc2ccccn2)(C(N)=O)C1` (configuration not stated), the INHIBITION is -11.32%.
For the compound `Cc1cc(N(C)C)nc(C2COCCN2Cc2csc(C)n2)n1` (configuration not stated), the INHIBITION was -27.45%.
Consider `COc1coc(C(=O)Nc2nc(C)cs2)cc1=O`, for which the INHIBITION is -1.29%.
As to `Cc1noc(C(C)C)c1C(=O)NCCCN1CCNCC1`, the INHIBITION worked out at 43.16%.
As to `CCOc1ncccc1C(=O)N1CCC(Nc2ccc(C)nn2)CC1`, the INHIBITION is given as -23.94%.
As to `Cn1ncnc1-c1ccnc(N2CCC(C(O)c3cccs3)CC2)n1` (configuration not stated), the INHIBITION is 39.98%.
Consider `Cc1nn(CCC#N)c(C)c1CCC(=O)N(C)C`, for which the INHIBITION turned out to be -57.94%.
In the case of `CCNC(=O)NC1CCCN(c2ccc(C)cc2)C1=O` (configuration not stated) it was 10.63%; in that of `COc1ccc(OC)c(CNC(=O)N2CCC(n3cncn3)CC2)c1`, 3.06%.
For `CC1N(CC2CC2)C(=O)COC12CCN(C(=O)c1cccs1)CC2` (configuration not stated), the INHIBITION is 32.04%.
Consider `O=C(NC1CCCN(c2ncccn2)C1)c1ccoc1` (configuration not stated), for which the INHIBITION is 36.98%.
As to `Cc1nsc(C(=O)NCCc2ccc(F)cc2)n1`, the INHIBITION came to -0.59%.
In the case of `Cc1cccnc1CN1CCN(C(=O)CCn2ccc(=O)[nH]c2=O)CC1` it was 35.88%; in that of `Cc1nnc2n1CCN(CCC(=O)Nc1sccc1C#N)C2`, -7.41%.
For `CC(=O)N[C@@H]1CN(Cc2ccccc2C#N)C[C@H]1c1ccc(C)cc1`, the INHIBITION stood at 28.19%.
For the compound `CCOC(=O)[C@]12CCCN(Cc3cccs3)C[C@H]1CN(C(C)C)C2`, the INHIBITION is on record as -10.41%.
`CNS(=O)(=O)c1cccc(C(C)NCc2ccccc2)c1` (configuration not stated): the INHIBITION amounted to 12.75%.
Take `Nc1cc(N2CCCC2c2cnccn2)ncn1` (configuration not stated): the INHIBITION is on record as 30.38%.
Consider `CC(C)Oc1ccc(C(=O)N2CC[C@H](O)[C@@H](n3ccnc3)CC2)cc1`, for which the INHIBITION was 52.69%.
As for `N#CCc1cccc(C(=O)N2CCN(CC(O)c3ccccc3)CC2)c1` (configuration not stated), the INHIBITION was 29.42%.
Take `Cc1ccc(C(=O)N(C)CC(=O)NCC(F)(F)F)cn1`: the INHIBITION is 71.4%.
Regarding `O=C(NCc1cnn2cccnc12)C1CC2(CCNCC2)CN1` (configuration not stated), the INHIBITION worked out at -1.33%.
In the case of `CC(=O)N1CCCC1c1cc(N2CCN(CC3CC3)CC2)cc(C)n1` (configuration not stated), the INHIBITION was 6.89%.
In the case of `Cc1cc(C(=O)NCCN2CCC(C)CC2)nn1C(C)(C)C` it was 10.1%; in that of `CN1C(=O)C2(CCCN(C(=O)c3cccnc3O)C2)c2ccccc21` (configuration not stated), -23.27%.
With `CC(=O)N1C[C@H]2CCCN(Cc3ccc(C)o3)[C@H]2C1`, the INHIBITION is listed as -41.73%.
For the compound `Cc1noc(C)c1CC(=O)N1CCCN(Cc2cscn2)CC1`, the INHIBITION was found to be 25.74%.
Take `CC(C)n1ccnc1CN1CCOC(CC2CCCCC2)C1` (configuration not stated): the INHIBITION is given as 63.23%.
In the case of `COc1ccc(Cl)cc1NCCC(=O)NCCNc1cnccn1`, the INHIBITION worked out at -22.83%.
For the compound `Cc1ccc(OCCCNC(=O)NC(C)c2nncn2C)cc1` (configuration not stated), the INHIBITION was -10.5%.
In the case of `C=c1ccoc1=C1NN=C(CNCC2CCCN2c2cccnn2)O1` (configuration not stated) it was -10.6%; in that of `CN(CC(=O)NC(C)(C)C)Cc1nc(-c2ccccc2)c[nH]1`, -20.91%.
In the case of `c1ccc(Cn2cc(CNCC3CCCN3c3cccnn3)cn2)cc1` (configuration not stated), the INHIBITION is listed as 62.46%.
Take `CCC(=O)N1CCC2(CC1)CC(N1CCOCC1)c1cc(C)ccc12` (configuration not stated): the INHIBITION is reported as 48.17%.
In the case of `CN(C)C(=O)COC[C@@H]1CC[C@H]2[C@H](CCN2c2ccccn2)O1`, the INHIBITION was -3.69%.
Consider `CC(C(=O)N1CCOCC1)n1cc(Br)cn1` (configuration not stated), for which the INHIBITION is given as 15.05%.
On to `O=C(c1c[nH]c2ccccc2c1=O)N1CCSCC1`, for which the INHIBITION was determined as 40.47%.
In the case of `CNC(=O)c1cccnc1NCc1ccc(Cn2ccnc2)cc1`, the INHIBITION amounted to 71.57%.
As to `C[C@H]1C[C@H]2CN(S(=O)(=O)c3ccc(F)cc3)CC[C@@H]2O1`, the INHIBITION is -21.77%.
In the case of `Cn1cnnc1S(=O)(=O)C1CCN(S(=O)(=O)c2ccccc2F)CC1`, the INHIBITION is listed as -8.91%.
As for `Cc1nc(C)c(S(=O)(=O)NC(=O)c2ccsc2)s1`, the INHIBITION came out at 68.08%.
Take `O=C(CN1C=Nc2ccccc2S1(=O)=O)NCc1ccccc1`: the INHIBITION came out at 33.61%.
For the compound `CC(C)CN1CCC(c2nnc(CN3CCCC3)n2C2CC2)CC1`, the INHIBITION is given as 8.03%.
As to `Cc1nc(CC(=O)N2CCC(Nc3cccnn3)CC2)cs1`, the INHIBITION amounted to 3.97%.
Regarding `Cc1ncsc1CNC(=O)N1CCN(Cc2ccccc2)C[C@H]1C`, the INHIBITION came to 37.41%.
Under `CC(=O)N1CCN(C(=O)NC(C)Cn2ccnc2)CC1` (configuration not stated) stands 14.47%; under `Cc1nnc([C@H]2C[C@H]3OCC[C@H]3N(S(=O)(=O)C3CC3)C2)o1`, 50.32%; under `Fc1cccc(-c2nnn3c2COC(CNCc2nccs2)C3)c1` (configuration not stated), -19.51%.
Under `CCN1CC2(CCNCC2)COc2ccccc2S1(=O)=O` stands 3%.
Regarding `O=C(Nc1cc(F)ccc1OCC1CCCO1)N1CCSCC1` (configuration not stated), the INHIBITION is given as 9.23%.
For `COc1ccc(N2CCC(N(C)C(=O)Nc3ccncc3)CC2)cc1`, the INHIBITION is -18.09%.
Under `Cc1nc(C)n(CC2CCCCN2CC(=O)Nc2cc(C)on2)n1` (configuration not stated) stands 64.16%; under `COC[C@@H]1CCC[C@@]12CN(Cc1ccco1)CCO2`, 18.4%.
Regarding `Cc1nn(C)c(N(C)C)c1CNCc1cccnc1N1CCOCC1`, the INHIBITION is 28.81%.
Under `CC(C)CCN1CCCC12Cc1ccccc1CNC2=O` (configuration not stated) stands -6.64%.
For the compound `COc1ccc(C(CC(=O)O)NC(=O)c2cc(C)on2)cc1` (configuration not stated), the INHIBITION was 73.09%.
With `Nc1no[n+]([O-])c1C(=O)NCc1ccco1`, the INHIBITION was 84.12%.
Consider `O=C1CCCN1CCN1CCC(c2ccn[nH]2)CC1`, for which the INHIBITION stood at 33.26%.
In the case of `CC1=C(C#N)C(=O)N(C)C(=O)/C1=C\C1=Cc2ccccc2OC1` it was 53.81%; in that of `CC(C)CN1CCC(NC(C)c2ccccc2-n2cccn2)CC1` (configuration not stated), 12.11%; in that of `C=C(C)COc1cccc(CN(C)C(C)c2ccncn2)c1` (configuration not stated), 53.17%.
Consider `COCCNC(=O)N1CC(Cc2ccccc2F)C1`, for which the INHIBITION stood at -41.64%.
Consider `Cc1nccn1-c1ccc(NC(=O)C2CCCN2Cc2ccoc2)cc1` (configuration not stated), for which the INHIBITION was 29.13%.
In the case of `N#Cc1cccc(N2CCC3(CCC(=O)N(CCCO)C3)CC2)n1`, the INHIBITION is recorded as 58.18%.
Turning to `CCNC(=O)N1CCc2ccc(NC(=O)NCCOCC)cc21`, the INHIBITION came to 10.1%.
Take `O=C(O)c1cc(-c2ccoc2)cc(S(=O)(=O)N2CCSCC2)c1`: the INHIBITION is reported as 7.09%.
For `COc1cnc(N2CCCC(c3ncc[nH]3)C2)nc1` (configuration not stated), the INHIBITION is 6.39%.
Under `Cc1ccc2c(c1)c(CNC(=O)C1CCN(CC(N)=O)CC1)nn2C` stands 58.53%.
In the case of `Cc1nc(C2CCCN(C(=O)Cn3ccccc3=O)C2)sc1C` (configuration not stated) it was 14.77%.
